# An excerpt weighted towards active compounds, which were near 3.4% of everything screened.
# PLCb3 inh – human PLC-beta3 inhibitors, primary screen, biochemical, fluorescence. 1-phosphatidylinositol 4,5-bisphosphate phosphodiesterase beta-3 (Homo sapiens), Q01970. Purified PLC-beta3, fluorogenic substrate. inhibition, % at 12.2 µM. 370,000 compounds, 0.18% hits; in the data active = inhibition above about 11%;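 note: 0% = median of compound wells on plate and 100% = full blocker control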
# Target sequence (Q01970 whole entry, looked up): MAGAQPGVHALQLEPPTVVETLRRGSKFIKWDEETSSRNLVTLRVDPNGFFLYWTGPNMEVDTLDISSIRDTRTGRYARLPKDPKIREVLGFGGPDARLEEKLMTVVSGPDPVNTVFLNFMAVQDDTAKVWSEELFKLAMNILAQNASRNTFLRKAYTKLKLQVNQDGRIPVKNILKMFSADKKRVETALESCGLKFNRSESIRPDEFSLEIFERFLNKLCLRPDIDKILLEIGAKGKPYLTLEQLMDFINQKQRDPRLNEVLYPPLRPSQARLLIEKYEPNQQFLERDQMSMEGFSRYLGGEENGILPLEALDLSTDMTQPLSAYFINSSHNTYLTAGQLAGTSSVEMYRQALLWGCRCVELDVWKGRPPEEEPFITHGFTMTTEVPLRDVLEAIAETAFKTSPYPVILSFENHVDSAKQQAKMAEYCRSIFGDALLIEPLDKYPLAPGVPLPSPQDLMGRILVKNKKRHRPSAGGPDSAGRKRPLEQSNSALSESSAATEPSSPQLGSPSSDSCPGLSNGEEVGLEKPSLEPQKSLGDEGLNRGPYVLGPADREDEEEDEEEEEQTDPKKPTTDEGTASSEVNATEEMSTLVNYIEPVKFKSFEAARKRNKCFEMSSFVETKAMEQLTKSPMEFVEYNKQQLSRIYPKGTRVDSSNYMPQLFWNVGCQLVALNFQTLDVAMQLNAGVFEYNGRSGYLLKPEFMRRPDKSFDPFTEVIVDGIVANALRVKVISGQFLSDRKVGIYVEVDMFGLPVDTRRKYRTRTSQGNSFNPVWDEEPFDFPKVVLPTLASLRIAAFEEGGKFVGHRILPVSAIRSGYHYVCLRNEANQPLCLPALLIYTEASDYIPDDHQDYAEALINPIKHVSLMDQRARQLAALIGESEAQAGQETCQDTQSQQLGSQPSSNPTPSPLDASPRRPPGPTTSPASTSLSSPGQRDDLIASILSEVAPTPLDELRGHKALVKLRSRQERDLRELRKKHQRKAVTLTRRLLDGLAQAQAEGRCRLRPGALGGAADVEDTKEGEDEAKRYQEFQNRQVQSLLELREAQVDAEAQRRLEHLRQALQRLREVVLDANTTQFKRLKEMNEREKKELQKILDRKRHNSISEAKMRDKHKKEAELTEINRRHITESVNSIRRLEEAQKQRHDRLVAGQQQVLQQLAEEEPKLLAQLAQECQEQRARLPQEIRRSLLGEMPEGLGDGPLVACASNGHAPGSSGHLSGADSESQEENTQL
# KLK7 zymogen act – proKLK7 zymogen activators, primary screen, biochemical, fluorescence intensity | Kallikrein-7 (Homo sapiens), P49862 | purified proKLK7, EDANS-DABCYL substrate fluorescence; 100% is mature enzyme control, 0% vehicle | activation, % at 7 µM | 370,000 compounds, 0.9% hits | AID 652039, 2013;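 active = activation above the mean of all tested compounds plus 3 SD, computed per campaign excluding outliers beyond control limits, cut at about 13% in these data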
# HGIII-sPLA2 inh – human group III sPLA2 inhibitors, primary screen, biochemical, QFRET, BODIPY PC-A2 liposome substrate | Group 3 secretory phospholipase A2 (Homo sapiens), Q9NZ20 | QFRET BODIPY PC-A2 liposome hydrolysis, fluorescence | inhibition, % at 12.2 µM | 370,000 compounds, 0.56% hits;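 active = inhibition above mean plus 3 SD of compounds lying within the high and low control bounds, cut at about 19% in these data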;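 note: 0% = median of test compound wells and 100% = no enzyme DMSO wells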
# ADAM17 inh – ADAM17 inhibitors, primary screen, biochemical, QFRET. Disintegrin and metalloproteinase domain-containing protein 17 (Homo sapiens), P78536. recombinant ADAM17, EDANS/DABCYL FRET peptide cleavage. inhibition, % at 6.95 µM. 370,000 compounds, 0.83% hits;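 active = inhibition above the mean of compounds lying between control limits plus 3 SD, set per campaign, cut at about 8.5% in these data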;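 note: 0% = DMSO-only wells as the low control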
# ADAM10 inh – human ADAM10 inhibitors, primary screen, biochemical, QFRET, HTS | recombinant ADAM10, EDANS/DABCYL FRET peptide cleavage, 3 h | inhibition, % at 7 µM | 370,000 compounds, 0.62% hits;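 active = inhibition above a per-campaign cutoff equal to the mean of compounds falling between control-based bounds plus 3 SD, cut at about 20% in these data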;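 note: 0% = DMSO wells while the 100% control is not disclosed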
# PLC-gamma1 inh – PLC-gamma1 enzyme inhibitors, primary screen, biochemical, fluorescence, purified enzyme. 370,000 compounds, 0.84% hits. 1-phosphatidylinositol 4,5-bisphosphate phosphodiesterase gamma-1 (Homo sapiens), P19174. AID 720700, 2013. inhibition, % at 12.2 µM. fluorogenic substrate; in the data active = inhibition above about 9.5%
# KLK7 act conf – proKLK7 zymogen activators, confirmation, biochemical, fluorescence intensity, triplicate; shares compounds with KLK7 zymogen act; purified proKLK7, EDANS-DABCYL substrate fluorescence; scaled: vehicle 0, mature enzyme 100; activation, % at 7 µM; 3,200 compounds, 68% hits; AID 686949, 2013;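 active = activation, as change over the incubation, above the mean of all tested compounds plus 3 SD, cut at about 13% in these data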
# EDANS interfere – EDANS-DABCYL substrate optical interference, artefact control for kallikrein-7 zymogen activator project, biochemical, fluorescence intensity, high throughput; shares compounds with KLK7 zymogen act; 3,200 compounds, 80% hits; AID 686952, 2013; activation, % at 7 µM; no enzyme, 4 h; solvent 0%, active enzyme control 100%;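 active = activation above the all-compound mean plus 3 SD, ignoring values outside control-based bounds, cut at about 4.8% in these data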;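 note: value is the 4 h activation minus the activation read at time zero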
# K7 EDANS ctr – optically interferes with EDANS-DABCYL fluorescence, kallikrein-7 activator counter-screen; shares compounds with KLK7 zymogen act; EDANS-DABCYL peptide fluorescence interference, no enzyme; EC50, µM; 250 compounds, 20% hits;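 active = compounds that raise the fluorescence signal in this interference counterscreen, with EC50 at or below 10 µM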;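 note: intact quenched peptide substrate alone read at 355 nm excitation and 520 nm emission; signal is fluorescence gain from T0 to T4 after four hours at room temperature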
# * hit, by the source's call; i = inactive; x = no result shown; ! = repeats disagree.
SMILES,PLCb3 inh,KLK7 zymogen act,HGIII-sPLA2 inh,ADAM17 inh,ADAM10 inh,PLC-gamma1 inh,KLK7 act conf,EDANS interfere,others
COc1ccc(OC)c2c(N3CCN(C)CC3)cc(C(F)(F)F)nc12,i,13.2*,-1.3,-21.7,-56.1,i,8.7,15.0*,
N=C1/C(=C/c2cccn2Cc2ccc(F)cc2)C(=O)N=C2SC=CN12,-21.9,27.9*,-17.5,-4.3,-15.8,-9.4,9.7,5.6*,
COc1ccccc1-c1c(C)oc2c(CN3CCOCC3)c(O)ccc2c1=O,i,65.9*,2.8,-480.4,i,i,69.3*,78.9*,
CC1Cn2c(CCc3ccccc3)nnc2S1 (stereo not drawn),-2.1,0.3,1.6,-1.5,-7.9,0.4,x,x,
NC(c1csc(NC(=O)Nc2cccc(Cl)c2)n1)c1ccccc1Cl (stereo not drawn),8.7,-0.1,14.4,4.3,-1.3,4.0,x,x,
CCSC1=C(C#N)C2(CCCCC2)C(C#N)=C(N)N1,-2.2,-0.3,6.0,2.8,-3.9,-3.1,x,x,
O=C(NCC(c1ccccc1)c1ccccc1)[C@H](Cc1c[nH]c2ccccc12)NC1(C(=O)NC2CCCCC2)CCCCCC1,0.1,x,-4.5,-4.7,-7.6,2.1,x,x,
C[C@H](CO)N1C[C@H](C)[C@H](CN(C)C(=O)Nc2ccc3c(c2)OCO3)OCc2cnnn2CCCC1=O,-17.5,0.3,4.1,-0.2,-7.2,-10.5,x,x,
COc1ccccc1C1NC(=O)NC(C)=C1C(=O)OC1CCCCC1 (stereo not drawn),1.5,-0.4,12.0,0.8,-16.2,0.7,x,x,
O=S(=O)(NCc1ccccc1)c1cc(Br)ccc1Br,-2.8,0.0,-13.6,2.7,7.8,-0.6,x,x,
CN1C=CC(=CC=C2C=CC(=O)C=C2)C=C1,-470.4,50.3*,-8.4,-16.8,-32.8,-359.0,11.7,14.2*,
CC(c1ccccc1)C1CC(=O)N(Cc2ccccc2)C1=O (stereo not drawn),0.1,0.7,-4.7,-1.4,7.7,-0.3,x,x,
c1cc(-c2cnc3cccnn23)c2cccnc2c1,i,17.5*,15.8,-262.1,i,i,17.8*,21.6*,
Cc1c(C)c2ccc(O)c(CN3CCCC3)c2oc1=O,i,61.0*,-12.4,i,i,i,64.1*,65.5*,
CCc1c(-c2cccc(OC)c2)ncn1CCc1ccccc1OC,1.4,0.3,-4.6,-4.5,-9.6,2.5,x,x,
CCc1cc2c(=O)c(-c3nc4ccccc4n3C)coc2c(CN2CCN(C)CC2)c1O,-302.4,8.6,-16.9,-47.6,-145.6,-268.5,x,x,
CCCCCCNC(=O)c1cc(-c2ccco2)nc2ccccc12,-411.3,20.3*,5.8,-184.4,i,-342.9,-23.8,-34.3,
COc1ccc(CCNc2nc(C)nc3c2nnn3Cc2ccccc2)cc1OC,-7.9,0.4,3.2,-3.5,1.3,-0.5,x,x,
C#CCNC(=O)C[C@@H]1C[C@@]2(C(=O)OC)CC(C)(C)CC=C2N(Cc2ccco2)C1=O,4.6,0.6,-2.3,-0.1,-8.2,1.5,x,x,
COc1ccc(C2C3=C(CC(C)(C)CC3=O)N(CCN3CCOCC3)C3=C2C(=O)CC(C)(C)C3)cc1,-351.5,12.6*,8.8,-135.0,-414.4,-256.6,5.1,14.9*,
CNc1cc(C)c(C#N)c2nc3ccccc3n12,i,33.3*,8.7,i,i,i,93.3*,77.2*,
COc1ccc2cc3cc(C(=O)NCc4ccccn4)oc3nc2c1,i,42.1*,-4.3,i,i,i,-18.1,-3.7,
CN[C@H]1C[C@@H](c2ccccc2Br)N(C(C)=O)C[C@H]1CO,1.1,0.4,0.0,-1.6,-7.1,2.2,x,x,
CNc1cnc(-c2ccc(F)c(F)c2F)cn1,-262.6,12.7*,7.4,-487.5,i,-189.1,12.8*,12.8*,
CCOC(=O)c1c(NC(=O)CSc2nnc(-c3cccnc3)n2Cc2ccco2)sc(C)c1C,-0.7,13.5*,-12.6,-2.1,10.9,0.2,0.9,2.3,
SMILES,PLCb3 inh,KLK7 zymogen act,HGIII-sPLA2 inh,ADAM17 inh,ADAM10 inh,PLC-gamma1 inh,KLK7 act conf,EDANS interfere,others
Cc1cc(O)c(-c2cc(C(=O)Nc3ccc(S(=O)(=O)N4CCOCC4)cc3)[nH]n2)cc1C,1.1,0.1,-52.7,2.2,5.9,2.0,x,x,
COc1ccc2cc3cc(C(=O)NCc4ccco4)oc3nc2c1,i,49.5*,-2.3,i,i,i,-43.3,-26.5,
O=S(=O)(c1cccc(C(F)(F)F)c1)N1CCN(C(=S)NCc2ccco2)CC1,-1.6,-0.2,-4.8,2.0,-2.5,-1.5,x,x,
NC(=O)c1ccccc1NC(=O)c1ccc2ccccc2c1,-10.5,14.9*,-11.2,-1.3,5.4,-4.5,-3.0,-2.7,
CN1CCN(S(=O)(=O)c2ccc3c(c2)NC(=O)CS3)CC1,-8.5,0.8,-1.6,-2.4,-0.1,1.3,x,x,
Cc1c(NS(=O)(=O)c2cc(C(=O)NCc3ccco3)cc(Cl)c2Cl)c(=O)n(-c2ccccc2)n1C,-1.5,0.2,-20.8,-0.6,-12.3,-0.7,x,x,
Cc1ccc(S(=O)(=O)NN2C(=O)c3ccccc3NC2c2ccccn2)cc1 (stereo not drawn),-311.9,20.3*,-0.6,-166.9,-415.8,-273.9,6.1,4.4*,
OC1CCCN(Cc2c3ccccc3cc3ccccc23)C1 (stereo not drawn),-131.4,15.4*,-6.5,-188.1,i,-133.6,-1.8,-2.3,
COCCCNC(=O)C[C@H]1C[C@@]2(C(=O)OC)C(=C[C@H](C(C)(C)C)O[C@@H]2C)N(CCc2ccc(OC)c(OC)c2)C1=O,3.2,-0.3,3.0,-2.4,-8.1,-2.8,x,x,
COc1ccc(O)c(C(=O)c2cnn(C(=O)c3cc(C)oc3C)c2)c1,-24.0,40.3*,2.4,-10.9,-18.4,-18.4,174.3*,143.8*,
O=Cc1c(SCCO)nc2ccccn2c1=O,-8.3,30.9*,5.8,-5.5,-7.5,0.0,23.5*,23.6*,
